We go through 35 compounds from PubChem BioAssay.

Unmarked numbers belong to inactive results. Active and inactive are the calls of the source.
Note: test concentration not given here.

A short description of the first experiment: yeast growth modulation, basal conditions, primary screen, YJM789 clinical isolate, OD600, 24 h (AID 1089).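 Note: growth of clinical yeast isolate S. cerevisiae YJM 789 seeded 1000 cells per well.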 The following applies: S. cerevisiae YJM789 growth, higher = more signal, called active from +8 up or from −8 down.
As to `O=C1OCCC=C[C@H]2OC34C=CCN(c5ccc6ccccc6c5)C(=O)[C@H]3N(CCCO)C(=O)[C@@H]4C12` (some centres undefined), the z-score is 0.312.
Same read-out and setting: to `O=C1O[C@H](c2ccccc2)[C@H](c2ccccc2)N2[C@H]1[C@@H](C(=O)O)[C@]1(C(=O)Nc3ccc(C#CCCO)cc31)[C@H]2c1ccccc1OCCO` belongs 0.642; to `COC(=O)[C@@]1(Cc2ccc(F)cc2)[C@H]2c3cc(C(=O)N4CCCC4)n(CCc4c[nH]c5ccccc45)c3C[C@H]2CN1C(=O)c1ccccc1`, 0.519.
Same read-out and setting: under `[N-]=[N+]=Nc1ccccc1C[C@]1(C(=O)N2CCOCC2)COC(c2ccc(OCCCO)cc2)=N1` stands -2.05.
Same read-out and setting: under `C=CCN1C(=O)[C@]2(CCC(=O)OC(C)(C)C)N=C(c3ccc(OCCCO)cc3)O[C@@H]2c2ccccc21` stands -2.22; under `O=C1OCCC=C[C@H]2OC34C=CCN(Cn5nnc6ccccc65)C(=O)[C@H]3N(CCCO)C(=O)[C@@H]4C12` (some centres undefined), 0.0799; under `COCCOC(=O)N1C(=O)[C@@]2(c3ccccc31)[C@H](c1ccc(O)cc1)N1[C@H](c3ccccc3)[C@H](c3ccccc3)OC(=O)[C@H]1[C@@H]2C(=O)N1CCN(c2ncccn2)CC1`, 0.42.
Regarding `Cc1ccc(S[C@]2(C(=O)NCC(F)(F)F)CC(=O)N(Cc3cc(C(F)(F)F)cc(C(F)(F)F)c3)[C@@H]2c2ccc(CO)cc2I)cc1`, the z-score was -2.58.
As for `C#CCN([C@@H](Cc1ccccc1)C(=O)OC)[C@@H](/C=C/C1CC1)[C@H](O)Cc1ccccc1`, the z-score is -0.464.
Same read-out and setting: to `CC(C)C(CO)N1C(=O)[C@@H]2[C@H]3C(=O)OCC=C[C@H]3OC23C=CCN(c2ccc(Cl)cc2)C(=O)[C@@H]13` (some centres undefined) belongs 0.964; to `COC(=O)[C@@]1(Cc2ccc(F)cc2)[C@H]2c3cc(C(=O)N4CCCC4)n(Cc4ccc(C)c(F)c4F)c3C[C@H]2CN1C(=O)c1ccccc1`, 0.0074; to `COc1ccccc1CN1C(=O)c2ccccc2[C@](Cc2ccccc2I)(C(=O)O)[C@@H]1c1ccc(CO)cc1`, 0.443.
Same read-out and setting: under `COc1ccc([C@H]2OC[C@@H]3C[C@H](Cc4ccccc4)C(=O)N32)cc1` stands 1.35.
On the same count and under the same terms, to `COCCOC(=O)N1C(=O)[C@@]2(c3cc(C#CC4(O)CCCCCC4)ccc31)[C@H](c1ccc(O)cc1)N1[C@H](c3ccccc3)[C@H](c3ccccc3)OC(=O)[C@H]1[C@@H]2C(=O)N1CCN(c2ncccn2)CC1` belongs 0.12.
Take `CCCC1(C(=O)OC)C=C2C(=C(C)C(=O)C2C)CN1` (centres undefined): the z-score is -0.105.
For the compound `COc1cc(NN2C(C(O)c3ccco3)C=CC3C(=O)N(C)C(=O)C32)cc(OC)c1OC` (centres undefined), the z-score was -0.0402.
In the case of `CCCNC(=O)[C@@H]1c2ccccc2C(=O)N(Cc2ccc(OC(F)(F)F)cc2)[C@H]1c1ccc(CO)cc1`, the z-score is 0.645.
On the same count and under the same terms, under `C=CC[C@@H](OC(=O)Nc1ccc(OC)cc1)c1ccc(O)c(F)c1` stands -23.4 (active).
On to `CCCC[C@@H](O)C1=C(COC)C[C@H]2C(=O)N(Cc3ccccc3)C(=O)[C@H]2[C@H]1CO`, for which the z-score was 0.332.
Same read-out and setting: under `CC(C)NC(=O)[C@@]1(c2ccc([N+](=O)[O-])cc2)CC(=O)N(C2CCCCC2)[C@@H]1c1ccc(CO)cc1` stands 0.359.
Still for that read-out and setting: under `CC1CC/C=C\[C@H]2OC34C=CCN(c5ccc(Cl)cc5)C(=O)[C@H]3N(C(C)CO)C(=O)[C@]4(C)C2C(=O)O1` (some centres undefined) stands -0.0407.
The same measure, in the same setting: to `COc1cc2c(cc1O)C(C1CC1)N(Cc1cccc(OC(F)(F)F)c1)CC2` (centres undefined) belongs -2.19; to `CC(c1ccccc1)C(O)C1C=CC2C(=O)N(C)C(=O)C2N1Nc1ccccc1` (centres undefined), 0.188; to `CCOC(=O)C1=CC[C@@H](c2ccccc2F)N(S(=O)(=O)c2ccc(C)cc2)[C@H]1c1ccccc1`, -0.0047.

A further experiment can be described thus: fission yeast growth modulation, primary screen, strain 972, OD600, 24 h, no modulator (AID 1090).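 Note: basal condition with compound alone and no growth modifier present.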 The following applies: S. pombe 972 growth, higher = more signal, called active from +8 up or from −8 down.
Consider `CC1CC/C=C\[C@H]2OC34C=CCN(C(C)(C)C)C(=O)[C@H]3N(CCCCCO)C(=O)[C@@H]4C2C(=O)O1` (some centres undefined), for which the z-score is 0.531.
Same read-out and setting: under `COc1cc(NN2C(C(O)c3cc(OC)c(OC)c(OC)c3)C=CC3C(=O)N(C)C(=O)C32)cc(OC)c1OC` (centres undefined) stands -0.724; under `[N-]=[N+]=NCc1ccccc1[C@H]1OC(c2ccc(OCCCO)cc2)=N[C@@]1(Cc1ccccc1N=[N+]=[N-])C(=O)NCC(O)CO` (some centres undefined), -0.451.
For the compound `C=C(COC)/C(=C/C[C@H](OC(=O)c1ccncc1)c1ccccc1OCCO)c1cc(C(=O)OC)ccc1OC`, the z-score is -0.925.
For the compound `CC(C)=C1C(=O)C(c2ccccc2)=C2CN3C(=O)N(CCc4ccccc4)C(=O)[C@]3(Cc3ccc(C(F)(F)F)cc3)[C@H]21`, the z-score is 1.38.
Consider `NCCCCCCNC(=O)[C@@H]1C[C@@H]2C(=O)N[C@@H](CCCCN)C(=O)N2[C@@H]1c1ccc(O)cc1`, for which the z-score is 0.142.
Consider `CC(C)[Si](C#CCCCC#N)(O[C@H](c1ccccc1)c1cn(Cc2ccccc2)nn1)C(C)C`, for which the z-score was -2.74.
On the same count and under the same terms, to `CC(C)c1ccc(NN2C(C(O)c3ccc(C#N)cc3)C=CC3C(=O)N(c4ccccc4)C(=O)C32)cc1` (centres undefined) belongs 0.608; to `COC(=O)[C@]1(CCS(=O)(=O)c2ccccc2)N=C(c2ccc(OCCCO)cc2)O[C@@H]1c1ccccc1N=[N+]=[N-]`, -2.44; to `C=C[C@H](C)[C@H](OC(=O)Nc1ccc(SC)cc1)c1ccc(OCCO)cc1`, -2.34.
Still for that read-out and setting: to `Cc1ccc(S[C@]2(C(=O)NCC(F)(F)F)CC(=O)N(Cc3cc(C(F)(F)F)cc(C(F)(F)F)c3)[C@@H]2c2ccc(CO)cc2)cc1` belongs -0.322.
As to `O=C1OCCC=C[C@H]2OC34C=CCN(c5ccc6ccccc6c5)C(=O)[C@H]3N(CCCO)C(=O)[C@@H]4C12` (some centres undefined), the z-score was -0.951.
With `O=C1O[C@H](c2ccccc2)[C@H](c2ccccc2)N2[C@H]1[C@@H](C(=O)O)[C@]1(C(=O)Nc3ccc(C#CCCO)cc31)[C@H]2c1ccccc1OCCO`, the z-score is -0.495.
On the same count and under the same terms, to `COC(=O)[C@@]1(Cc2ccc(F)cc2)[C@H]2c3cc(C(=O)N4CCCC4)n(CCc4c[nH]c5ccccc45)c3C[C@H]2CN1C(=O)c1ccccc1` belongs 1.68; to `[N-]=[N+]=Nc1ccccc1C[C@]1(C(=O)N2CCOCC2)COC(c2ccc(OCCCO)cc2)=N1`, -5.79.
Turning to `C=CCN1C(=O)[C@]2(CCC(=O)OC(C)(C)C)N=C(c3ccc(OCCCO)cc3)O[C@@H]2c2ccccc21`, the z-score was -1.56.
Still for that read-out and setting: under `O=C1OCCC=C[C@H]2OC34C=CCN(Cn5nnc6ccccc65)C(=O)[C@H]3N(CCCO)C(=O)[C@@H]4C12` (some centres undefined) stands -0.973; under `COCCOC(=O)N1C(=O)[C@@]2(c3ccccc31)[C@H](c1ccc(O)cc1)N1[C@H](c3ccccc3)[C@H](c3ccccc3)OC(=O)[C@H]1[C@@H]2C(=O)N1CCN(c2ncccn2)CC1`, 1.17; under `Cc1ccc(S[C@]2(C(=O)NCC(F)(F)F)CC(=O)N(Cc3cc(C(F)(F)F)cc(C(F)(F)F)c3)[C@@H]2c2ccc(CO)cc2I)cc1`, -2.58.
The same measure, in the same setting: under `C#CCN([C@@H](Cc1ccccc1)C(=O)OC)[C@@H](/C=C/C1CC1)[C@H](O)Cc1ccccc1` stands -1.22; under `CC(C)C(CO)N1C(=O)[C@@H]2[C@H]3C(=O)OCC=C[C@H]3OC23C=CCN(c2ccc(Cl)cc2)C(=O)[C@@H]13` (some centres undefined), 0.123.
In the case of `COC(=O)[C@@]1(Cc2ccc(F)cc2)[C@H]2c3cc(C(=O)N4CCCC4)n(Cc4ccc(C)c(F)c4F)c3C[C@H]2CN1C(=O)c1ccccc1`, the z-score is -0.0098.
The same measure, in the same setting: to `COc1ccccc1CN1C(=O)c2ccccc2[C@](Cc2ccccc2I)(C(=O)O)[C@@H]1c1ccc(CO)cc1` belongs 0.812.
On the same count and under the same terms, to `COc1ccc([C@H]2OC[C@@H]3C[C@H](Cc4ccccc4)C(=O)N32)cc1` belongs -2; to `COCCOC(=O)N1C(=O)[C@@]2(c3cc(C#CC4(O)CCCCCC4)ccc31)[C@H](c1ccc(O)cc1)N1[C@H](c3ccccc3)[C@H](c3ccccc3)OC(=O)[C@H]1[C@@H]2C(=O)N1CCN(c2ncccn2)CC1`, -0.247; to `CCCC1(C(=O)OC)C=C2C(=C(C)C(=O)C2C)CN1` (centres undefined), 0.883.
For the compound `COc1cc(NN2C(C(O)c3ccco3)C=CC3C(=O)N(C)C(=O)C32)cc(OC)c1OC` (centres undefined), the z-score is 1.06.
The same measure, in the same setting: under `CCCNC(=O)[C@@H]1c2ccccc2C(=O)N(Cc2ccc(OC(F)(F)F)cc2)[C@H]1c1ccc(CO)cc1` stands 0.0302.
The same measure, in the same setting: under `C=CC[C@@H](OC(=O)Nc1ccc(OC)cc1)c1ccc(O)c(F)c1` stands -20.3 (active); under `CCCC[C@@H](O)C1=C(COC)C[C@H]2C(=O)N(Cc3ccccc3)C(=O)[C@H]2[C@H]1CO`, -0.677; under `CC(C)NC(=O)[C@@]1(c2ccc([N+](=O)[O-])cc2)CC(=O)N(C2CCCCC2)[C@@H]1c1ccc(CO)cc1`, 0.52.
Same read-out and setting: to `CC1CC/C=C\[C@H]2OC34C=CCN(c5ccc(Cl)cc5)C(=O)[C@H]3N(C(C)CO)C(=O)[C@]4(C)C2C(=O)O1` (some centres undefined) belongs -0.738.
Turning to `COc1cc2c(cc1O)C(C1CC1)N(Cc1cccc(OC(F)(F)F)c1)CC2` (centres undefined), the z-score was -5.25.
Same read-out and setting: to `CC(c1ccccc1)C(O)C1C=CC2C(=O)N(C)C(=O)C2N1Nc1ccccc1` (centres undefined) belongs 0.669; to `CCOC(=O)C1=CC[C@@H](c2ccccc2F)N(S(=O)(=O)c2ccc(C)cc2)[C@H]1c1ccccc1`, 1.29.
